# In paper PMC5540273 (PLoS ONE, 2017):
# Like-named read-outs stand apart in the source and are kept apart here.
# Legend:
# MAPKAPK5 = details: concentration: 1 μM, replicates: in singlicate; n = 1
# MARK1 = details: concentration: 1 μM, replicates: in singlicate; n = 1
# MARK2 = details: n = 1
# MARK3 = details: n = 1
# MARK4 = details: n = 1
# MAST1 = details: concentration: 1 μM, replicates: in singlicate; n = 1
# MEK1 = system: T1, MEK1; details: concentration: 1 μM, replicates: in singlicate; n = 1
# T1 construct: gene MAP2K1
# MEK2 = system: T2, MEK2; details: concentration: 1 μM, replicates: in singlicate; n = 1
# T2 construct: gene MAP2K2
# MEK3 = system: T3, MEK3; details: concentration: 1 μM, replicates: in singlicate; n = 1
# T3 construct: gene MAP2K3
# MEK4 = system: T4, MEK4; details: concentration: 1 μM, replicates: in singlicate; n = 1
# T4 construct: gene MAP2K4
# [1] = concentration: 1 μM, replicates: in singlicate
# 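Note: KINOMEscan kinase panel screen.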
SMILES,%Inh (MAPKAPK5),%Inh (MARK1),%Inh (MARK2; [1]),%Inh (MARK3; [1]),%Inh (MARK4; [1]),%Inh (MAST1),%Inh (MEK1),%Inh (MEK2),%Inh (MEK3),%Inh (MEK4),%Inh (MARK2; 1 µM),%Inh (MARK3; 1 µM),%Inh (MARK4; 1 µM)
COCCOCCOc1cc2ncc3c4ccc(C#N)cc4[nH]c3c2cc1OC,0%,0%,13%,7%,0%,69%,48%,80%,12%,0%,,,
COc1cccc(C(=O)Nc2cccc(Oc3ccc4nc(NC(=O)C5CC5)cn4n3)c2)c1,0%,17%,0%,0%,10%,0%,28%,43%,15%,0%,,,
Nc1ncc(-c2cccnc2)c2scc(-c3ccc4c(c3)CCN4C(=O)Cc3ccccc3)c12 [GSK683281],0%,0%,0%,19%,0%,0%,0%,1%,0%,66%,,,
CCn1c(-c2nonc2N)nc2c(C#CC(C)(C)O)nc(OC[C@H](N)c3ccccc3)cc21 [GSK943949],7%,54%,0%,0%,37%,4%,1%,0%,69%,15%,,,
CCS(=O)(=O)c1ccc(OC)c(Nc2nccc(-c3c(-c4cccc(NC(=O)c5c(F)cccc5F)c4)nn4ncccc34)n2)c1 [GSK326180],0%,6%,22%,0%,9%,0%,31%,18%,2%,25%,,,
O=c1[nH]cc(-c2ccc(N3CCOCC3)cc2)c2sc(-c3cn[nH]c3)cc12 [GSK2276055],2%,0%,0%,0%,0%,0%,0%,9%,17%,5%,,,
COC(=O)Nc1nc2cc(Oc3ccc(NC(=O)Nc4cc(C(F)(F)F)ccc4F)cn3)ccc2[nH]1.Cl.Cl [GW681170],0%,0%,0%,14%,0%,24%,0%,2%,7%,0%,,,
CN1CCN(Cc2cccc(-c3ccc4c(Nc5ccc(Oc6ccccc6)cc5)ccnc4c3)c2)CC1 [GW578342],0%,0%,5%,0%,0%,47%,54%,55%,0%,9%,,,
CSc1cccc2c(-c3ccncn3)c(-c3ccc(F)cc3)nn12 [GW514786],0%,0%,0%,0%,0%,0%,0%,0%,0%,4%,,,
CCn1c(-c2nonc2N)nc2c(C#CC(C)(C)O)ncc(OCCCCN)c21.O=C(O)C(F)(F)F.O=C(O)C(F)(F)F [GSK507274],0%,0%,,,,56%,0%,34%,0%,1%,68%,71%,0%
COc1cccc(NC(=O)NC2CCN(c3ccnc(Nc4cc(OC)c(OC)c(OC)c4)n3)C2)c1 (centres unmarked) [GSK1379763],0%,0%,0%,0%,0%,0%,0%,9%,8%,12%,,,
CN1CCN(CCCNc2nccc(-c3c(-c4ccc(F)cc4)nn4cc(C(F)(F)F)ccc34)n2)CC1 [GW621581],0%,7%,0%,16%,16%,0%,0%,0%,0%,10%,,,
Clc1ccc(-c2nn3ncccc3c2-c2ccnc(Nc3ccc4c(c3)OCCO4)n2)cc1 [GW829116],0%,0%,0%,20%,0%,0%,6%,27%,14%,1%,,,
CC(C)(C)c1ccc2nccc(Nc3cccc(O)c3)c2c1 [GW856795],0%,9%,2%,27%,21%,22%,46%,44%,49%,0%,,,
Nc1ncnc2c1nc(-c1ccccc1)n2-c1ccccc1 [SKF-97293],0%,27%,0%,39%,33%,47%,15%,14%,50%,35%,,,
COc1ccc(Nc2nccc(NCCNC(=O)c3cc4ccccc4s3)n2)cc1 [GSK1379896],0%,0%,0%,4%,0%,0%,0%,0%,0%,16%,,,

SMILES,%Inh (MAPKAPK5),%Inh (MARK1),%Inh (MARK2; [1]),%Inh (MARK3; [1]),%Inh (MARK4; [1]),%Inh (MAST1),%Inh (MEK1),%Inh (MEK2),%Inh (MEK3),%Inh (MEK4),%Inh (MARK2; 1 µM),%Inh (MARK3; 1 µM),%Inh (MARK4; 1 µM)
CC(C)c1nc(-c2cccc(NS(=O)(=O)c3c(F)cccc3F)c2F)c(-c2ccnc(Nc3ccc(N4CCOCC4)nc3)n2)s1 [GSK2008607],0%,0%,24%,0%,80%,0%,0%,64%,57%,100%,,,
Cc1ccc(C(=O)Nc2ccc(Nc3ccnc4cc(-c5nccs5)ccc34)cc2O)cc1.Cl [GW494702],0%,0%,0%,0%,0%,15%,13%,0%,0%,21%,,,
Fc1ccc(-c2ncn(C3CCNCC3)c2-c2ccnc(Oc3ccc(-c4ccccc4)cc3)n2)cc1 [SB-245391],0%,25%,23%,23%,25%,36%,15%,19%,18%,15%,,,
CN(c1ccc(NC(=O)Nc2cc(C(F)(F)F)ccc2F)cc1)c1ccnc(Nc2ccc(S(N)(=O)=O)cc2)n1 [GW809893],0%,7%,22%,2%,1%,18%,0%,19%,51%,67%,,,
O=C(NC1CCN(c2ccnc(Nc3ccc(F)cc3)n2)C1)c1cc2ccccc2s1 (centres unmarked) [GSK1379716],0%,0%,0%,0%,10%,0%,0%,4%,0%,20%,,,
Cc1ccc(S(=O)(=O)Nc2ccc(Nc3nccc(Nc4cccc5[nH]ncc45)n3)cc2)cc1 [GSK581271],0%,0%,0%,0%,7%,7%,0%,0%,0%,10%,,,
CCc1ccc(-c2ccc3c(c2)-c2c(cnn2C)S(=O)(=O)N3C)cc1,0%,0%,0%,3%,7%,0%,1%,0%,0%,6%,,,
Oc1cc(Nc2ccnc3cc(I)ccc23)ccc1F [GW552771],0%,0%,0%,0%,5%,20%,0%,0%,11%,34%,,,
COc1cccc(C2=C(Nc3ccc(Cl)c(C(=O)O)c3)C(=O)NC2=O)c1 [SB-390769],0%,0%,0%,0%,13%,0%,0%,0%,0%,97.4%,,,
Cl.Cl.NCC(C(=O)Nc1cc(Br)c(-c2ccnc3[nH]ccc23)s1)c1ccccc1 (centres unmarked) [GSK1269851],0%,0%,55%,0%,0%,13%,1%,0%,50%,11%,,,
O=C(Nc1cccc(Oc2ccc3nc(NC(=O)C4CC4)cn3n2)c1)c1ccccc1C(F)(F)F,0%,0%,6%,21%,12%,0%,69%,82%,17%,0%,,,
CN(C)Cc1ccc(-c2ccc3c(Nc4ccc(Oc5ccccn5)cc4)ccnc3c2)o1 [GW567148],0%,2%,0%,0%,13%,11%,94.7%,96.8%,0%,26%,,,
Cc1ccc(F)c(C(=O)Nc2cccc(-c3nn4ccccc4c3-c3ccnc(Nc4cccc(F)c4)n3)c2)c1F [GSK361061],0%,0%,14%,0%,14%,0%,3%,0%,0%,37%,,,
Cl.NC(=O)c1cccc(Nc2nccc(Nc3ccc(Oc4c(Cl)cccc4Cl)c(Cl)c3)n2)c1 [GW659009],0%,0%,0%,7%,0%,0%,0%,0%,0%,30%,,,
COC(=O)Nc1nc2ccc(Oc3ccc(NC(=O)Nc4cc(C(F)(F)F)ccc4F)cc3)cc2n1C.Cl [GW692089],0%,0%,0%,0%,2%,23%,0%,1%,0%,0%,,,
c1ccc(-c2cnc3nccnn23)cc1 [AH20685],0%,0%,0%,0%,0%,0%,0%,0%,0%,2%,,,
